Assay results published in PubChem BioAssay AID1362 (SRMLSC, 2008).
Hit rate of the full screen: of about 190,000 compounds, about 4,000 (2.1%) were called active. Cut-off read from the data, not from the text of the source: active = inhibition above about 58%; inactive = the rest, inconclusive results apart; tested in S. cerevisiae. This excerpt belongs to a sample that is enriched for actives.

Test: growth inhibition of WT strain, primary screen, mitochondrial fusion inhibitor project, WT and mutant strains, chemical genetic (AID 1362)
Conditions: mitochondrial fusion phenotypic screen, at 10 µM
[1] = WT strain, growth inhibition, stronger effect = higher value

S=C(NN=C1CCN(Cc2ccccc2)CC1)NC1CCCCC1
inhibition [1]: 38.9% (inactive)
inhibition (mutant strain inhibition): 25%

CCOC(=O)c1cc2cc(-c3c(C(=O)OCC)oc4cc(O)cc(O)c4c3=O)ccc2o1
inhibition [1]: -4.08% (inactive)
inhibition (mutant strain inhibition): -39.7%

COc1ccc(N2CCN(C(=O)COc3ccc4c(C)cc(=O)oc4c3)CC2)cc1
inhibition [1]: -1.11% (inactive)
inhibition (mutant strain inhibition): -11.1%

Cc1cccc(C)c1NC(=O)C1(N(C(=O)c2ccccn2)c2ccc(O)cc2)CCCCC1
inhibition [1]: 0.64% (inactive)
inhibition (mutant strain inhibition): -13.5%

O=C(NC1CC1)C1CCCN(C(=O)NC2CCCCC2)C1 (stereo not drawn)
inhibition [1]: -6.93% (inactive)
inhibition (mutant strain inhibition): -6.42%

COc1ccc(NC(=O)COc2ccc(C(=O)OCC(=O)N(C)C3CCS(=O)(=O)C3)cc2OC)cc1 (stereo not drawn)
inhibition [1]: -3.64% (inactive)
inhibition (mutant strain inhibition): 1.53%

O=C1c2ccccc2S(=O)(=O)N1CC(O)Cn1c2ccccc2c2ccccc21 (stereo not drawn)
inhibition [1]: 84.5% (active)
inhibition (mutant strain inhibition): 45.8%

CCCCc1nc(NCc2ccccc2)c(C#N)c2c1CCCC2
inhibition [1]: -9.79% (inactive)
inhibition (mutant strain inhibition): 2.15%

CSc1ccccc1NC(=O)CN(C)CC(=O)Nc1cccc(Br)c1
inhibition [1]: 21.6% (inactive)
inhibition (mutant strain inhibition): -2.69%

CCSC1=NCCN1C(=O)c1ccc(S(=O)(=O)N(CC)CC)cc1
inhibition [1]: 1.64% (inactive)
inhibition (mutant strain inhibition): -5.04%

Cc1cc(C)cc(OCC(=O)Nc2ccc(S(=O)(=O)Nc3ccccn3)cc2)c1
inhibition [1]: -6.39% (inactive)
inhibition (mutant strain inhibition): -7.44%

CCN(CC)C(=O)Cn1cc(S(=O)(=O)CC(=O)NCc2ccc3c(c2)OCO3)c2ccccc21
inhibition [1]: -10.5% (inactive)
inhibition (mutant strain inhibition): 4.73%

Cc1ccc2nc(C)cc(N/N=C/c3ccc(F)cc3)c2c1
inhibition [1]: 6.16% (inactive)
inhibition (mutant strain inhibition): 21%

CC(Nc1nc(N2CCOCC2)nc2ccccc12)c1ccccc1 (stereo not drawn)
inhibition [1]: 7.41% (inactive)
inhibition (mutant strain inhibition): -4.07%

C/C(=C\C(=O)c1ccccc1)Nc1cccc(O)c1
inhibition [1]: 85.2% (active)
inhibition (mutant strain inhibition): 17.2%

CCc1nnc(NS(=O)(=O)c2ccc(N=Cc3c(C)[nH]n(-c4ccc(C)cc4)c3=O)cc2)s1
inhibition [1]: 40.8% (inactive)
inhibition (mutant strain inhibition): 28.3%

CC(C(=O)N=Nc1c(O)n(C)c2ccc(Br)cc12)n1cnc2ccccc2c1=O (stereo not drawn)
inhibition [1]: 17.8% (inactive)
inhibition (mutant strain inhibition): 30.6%

N/C(=N\OC(=O)Nc1ccc(Cl)c(Cl)c1)c1ncc(C(F)(F)F)cc1Cl
inhibition [1]: 80.3% (active)
inhibition (mutant strain inhibition): 78.5%

COc1cc(SC#N)ccc1N=Cc1c(C)[nH]n(-c2ccc(C)cc2)c1=O
inhibition [1]: 81.4% (active)
inhibition (mutant strain inhibition): 11.6%

COC(=O)C1=C(C)NC(=O)/C1=C/c1ccc(CNS(=O)(=O)c2ccc(C)cc2)o1
inhibition [1]: -8.5% (inactive)
inhibition (mutant strain inhibition): 0.18%

COCCNC(=S)N(Cc1cccnc1)Cc1ccc(OC)c(OC)c1
inhibition [1]: 0.04% (inactive)
inhibition (mutant strain inhibition): 0%

COC(=O)c1sccc1NC(=O)c1csc2c1CCCC2
inhibition [1]: 71.3% (active)
inhibition (mutant strain inhibition): 48.8%

CN1CCN(CCNC(=O)Nc2ccc([N+](=O)[O-])cc2)CC1
inhibition [1]: 22.2% (inactive)
inhibition (mutant strain inhibition): 0.87%

Cc1ccc(/C=N/NC(=O)COc2ccccc2-c2ccccc2)cc1
inhibition [1]: 93.7% (active)
inhibition (mutant strain inhibition): 20.8%

C=CCn1c(N)c(S(=O)(=O)c2cccs2)c2nc3ccccc3nc21
inhibition [1]: -1.23% (inactive)
inhibition (mutant strain inhibition): 0.9%

Cc1cc2c(cc1C)[n+](C)cn2CC(O)COCC1CC=CCC1 (stereo not drawn)
inhibition [1]: 0.89% (inactive)
inhibition (mutant strain inhibition): -7.37%

CCCc1cc(-c2nc(-c3ccc(C)cc3)cs2)ccn1
inhibition [1]: 77.9% (active)
inhibition (mutant strain inhibition): 50.8%

Cc1cccc(NC(=O)c2nnn(-c3cccc(C(F)(F)F)c3)c2N)c1
inhibition [1]: -4.08% (inactive)
inhibition (mutant strain inhibition): -7.16%

CN(C)CC(O)COc1ccc(C(C)(C)c2ccc(OCC(O)CN(C)C)cc2)cc1 (stereo not drawn)
inhibition [1]: -19.2% (inactive)
inhibition (mutant strain inhibition): -3.67%

CC(=O)c1cnc(-c2ccccc2)s1
inhibition [1]: 3.8% (inactive)
inhibition (mutant strain inhibition): -4.54%

Cc1ccc(NC(=S)N(CCN2CCCCC2)Cc2ccco2)cc1C
inhibition [1]: 8.12% (inactive)
inhibition (mutant strain inhibition): 24.1%

COc1cc(NS(=O)(=O)c2ccccc2)ccc1-n1nc(C)cc1C
inhibition [1]: -33.7% (inactive)
inhibition (mutant strain inhibition): 2.02%

CCn1c(SCC(=O)Nc2nc3ccc(OC)cc3s2)nnc1-c1ccoc1C
inhibition [1]: 42% (inactive)
inhibition (mutant strain inhibition): 9.68%

COc1ccc(CNc2c(CO)cnc3c2cnn3C)cc1
inhibition [1]: 4.76% (inactive)
inhibition (mutant strain inhibition): 3.68%

COc1ccc(NC(C)=O)cc1NC(=O)CN1CCN(c2ccccn2)CC1
inhibition [1]: -13.6% (inactive)
inhibition (mutant strain inhibition): -9.7%

C=CCn1c(SCc2nnc(-c3ccccc3)o2)nnc1C(O)c1ccccc1 (stereo not drawn)
inhibition [1]: -11.7% (inactive)
inhibition (mutant strain inhibition): -5.65%

O=C(O)c1ccc(NC(=O)c2cccs2)cc1
inhibition [1]: -8.36% (inactive)
inhibition (mutant strain inhibition): 1.63%

CC(C)Cn1c(N)c(C(=O)NCc2cccs2)c2nc3ccccc3nc21
inhibition [1]: 3.94% (inactive)
inhibition (mutant strain inhibition): 7%

CCCCc1nnc(NC(=O)CSc2nc(N)cc(=O)[nH]2)s1
inhibition [1]: -9.03% (inactive)
inhibition (mutant strain inhibition): -14.2%

Cc1ccc2c(c1)C1CN(C)CCC1N2S(=O)(=O)c1ccc(Oc2ccc([N+](=O)[O-])cc2)cc1 (stereo not drawn)
inhibition [1]: 78.9% (active)
inhibition (mutant strain inhibition): 62.2%

CCOC(=O)N1CCN(S(=O)(=O)c2cc(Br)cc3c2N(C(=O)C2CC2)CC3)CC1
inhibition [1]: -4.28% (inactive)
inhibition (mutant strain inhibition): 4.16%

Cc1noc(COc2ccccc2OCC(O)CNC(C)(C)C)n1 (stereo not drawn)
inhibition [1]: -1.99% (inactive)
inhibition (mutant strain inhibition): -4.87%

O=C(CCCn1c(=O)c2sccc2n(CC(=O)NCC2CCCO2)c1=O)NCc1ccco1 (stereo not drawn)
inhibition [1]: 2.48% (inactive)
inhibition (mutant strain inhibition): 3.2%

Cc1ccc(S(=O)(=O)Cc2cc(-c3ccc(Cl)cc3)no2)cc1
inhibition [1]: 17.1% (inactive)
inhibition (mutant strain inhibition): 12.1%

O=C(/C=C/c1ccc(F)cc1)NCCNC(=O)/C=C/c1ccc(F)cc1
inhibition [1]: 8.8% (inactive)
inhibition (mutant strain inhibition): -17%

O=C(CN(CC1CCCO1)C(=O)CNS(=O)(=O)c1ccc(F)cc1)NCc1ccco1 (stereo not drawn)
inhibition [1]: -16.3% (inactive)
inhibition (mutant strain inhibition): -1.9%

CC(=O)NC1C(Oc2ccc(C=O)cc2)OC(COC(C)=O)C(OC(C)=O)C1OC(C)=O (stereo not drawn)
inhibition [1]: -6.93% (inactive)
inhibition (mutant strain inhibition): -11.4%

COCCn1c(Cc2cccn2C)nnc1SCC(=O)Nc1nccs1
inhibition [1]: 1.47% (inactive)
inhibition (mutant strain inhibition): 4.94%

O=C(CCCN1C(=O)/C(=C/c2ccccc2)SC1=S)Nc1ccc(O)cc1
inhibition [1]: -11.2% (inactive)
inhibition (mutant strain inhibition): 6.5%

CCOCCCNC(=O)C(NC(=O)Cc1c[nH]c2ccccc12)c1ccc(OC)cc1 (stereo not drawn)
inhibition [1]: -1.73% (inactive)
inhibition (mutant strain inhibition): 8.23%

CCn1c(SCC(=O)Nc2cc(C)ccc2C)nnc1-c1cnccn1
inhibition [1]: 62.3% (active)
inhibition (mutant strain inhibition): 14.8%

CC(C)OCC(O)CN1CCN(C(c2ccccc2)c2ccccc2)CC1 (stereo not drawn)
inhibition [1]: 11% (inactive)
inhibition (mutant strain inhibition): 3.96%

CN(C)S(=O)(=O)N1CCN(c2ccc([N+](=O)[O-])cc2)CC1
inhibition [1]: -1.29% (inactive)
inhibition (mutant strain inhibition): -1.53%

N#CCCN(CCC#N)c1nnc(-c2ccccc2)s1
inhibition [1]: 73.6% (active)
inhibition (mutant strain inhibition): -2.41%
